LGR2 antag: inhibitors of bursicon-induced LGR2 CRE-luciferase signal, primary screen, cell-based, HEK293, CRE-luciferase reporter, bursicon stimulation; bursicon-stimulated, 4 h; inhibition, % at 9.99 µM; 380,000 compounds, 0.35% hits; AID 720647, 2013;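 active = drop in luminescence signal, shown as inhibition above about 50% in the replicate tests, limit read from the data, passing the limit was not always enough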;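 note: agonist challenge used bursicon conditioned medium at about half maximal strength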
SENP6 inh: SENP6 protease inhibitors, primary screen, biochemical, luminescence, uHTS. Recombinant SENP6 catalytic domain, aminoluciferin luminescence. inhibition, % at 10 µM. 330,000 compounds, 1.8% hits. AID 2599, 2010;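 active = inhibition above about 50% at the single tested dose, limit read from the data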;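 note: plate controls were DMSO wells with enzyme for no effect and DMSO wells lacking enzyme for full effect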
SENP7 inh: SENP7 protease inhibitors, primary screen, biochemical, luminescence, uHTS; Sentrin-specific protease 7 (Homo sapiens), Q9BQF6; recombinant SENP7, Z-RLRGG-aminoluciferin luminescence, 40 min; inhibition, % at 5 µM; 330,000 compounds, 1.5% hits; AID 434973, 2010;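 active = inhibition above about 50% at the single test dose, limit read from the data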;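 note: plate controls were DMSO with enzyme for no effect and no enzyme buffer wells for full effect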
Target sequence (Q9BQF6 706-1050 limits assumed): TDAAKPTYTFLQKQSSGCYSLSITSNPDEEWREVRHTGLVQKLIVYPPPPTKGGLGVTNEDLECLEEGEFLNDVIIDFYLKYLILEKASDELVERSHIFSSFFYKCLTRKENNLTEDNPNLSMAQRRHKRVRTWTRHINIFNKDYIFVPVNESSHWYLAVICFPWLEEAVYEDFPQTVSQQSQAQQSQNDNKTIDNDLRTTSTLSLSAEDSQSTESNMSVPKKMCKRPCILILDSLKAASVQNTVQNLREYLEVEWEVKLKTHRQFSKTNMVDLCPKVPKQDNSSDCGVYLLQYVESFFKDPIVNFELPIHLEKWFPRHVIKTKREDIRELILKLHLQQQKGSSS
SENP8 block-1: SENP8 protease inhibitors, primary screen, biochemical, luminescence; purified SENP8, Z-RLRGG-aminoluciferin cleavage; inhibition, % at 10 µM; 330,000 compounds, 1.2% hits; AID 2540, 2010; in the data active = inhibition above about 50%
Target sequence (Q96LD8 whole entry, looked up): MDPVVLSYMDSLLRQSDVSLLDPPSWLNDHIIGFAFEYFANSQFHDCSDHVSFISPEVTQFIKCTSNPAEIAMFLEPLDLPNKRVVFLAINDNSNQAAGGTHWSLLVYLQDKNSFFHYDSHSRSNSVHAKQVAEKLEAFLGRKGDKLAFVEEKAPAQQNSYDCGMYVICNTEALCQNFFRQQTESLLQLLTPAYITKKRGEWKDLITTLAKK
SENP8 block-2: human SENP8 protease inhibitors, primary screen, biochemical, fluorescence, Nedd8 protein substrate, uHTS. Sentrin-specific protease 8 (Homo sapiens), Q96LD8. recombinant SENP8. inhibition, % at 20 µM. 360,000 compounds, 0.64% hits; in the data active = inhibition mostly above about 40%, no sharp cut-off; inactive = mostly below about 27%
HSP90 inh: HSP90 inhibitors, primary screen, cell lysate, luminescence; Rabbit reticulocyte lysate, luciferase refolding luminescence, 3 h; inhibition, % at 5.6 µM; 290,000 compounds, 0.91% hits; AID 1789, 2009;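 active = inhibition above the screen-wide mean plus 3 SD, computed separately per campaign, cut at about 16% in these data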;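 note: 0% = DMSO wells and 100% = 60 µM geldanamycin wells; inhibitors lower the luminescence because luciferase stays unfolded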
HSP90 inh confirm: HSP90 inhibitors, confirmation, cell lysate, luminescence; shares compounds with HSP90 inh; rabbit reticulocyte lysate, luciferase refolding luminescence, 3 h; inhibition, % at 5.9 µM; 2,300 compounds, 64% hits; AID 1846, 2009; in the data active = inhibition above about 18%;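 note: 0% = vehicle wells and 100% = reference inhibitor wells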
luciferase ctr: firefly luciferase inhibitors, HSP90 counter-screen, confirmation, artefact control for HSP90 inhibitor project, biochemical, luminescence, triplicate; shares compounds with HSP90 inh; purified native firefly luciferase; inhibition, % at 5.9 µM; 2,300 compounds, 48% hits;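 active = inhibition above the mean inhibition of all tested sample wells plus 3 SD, cut at about 10% in these data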;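 note: 0% = DMSO with luciferase and 100% = wells lacking luciferase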
* = called active by the depositor. In the library only some 2.3% were active in any assay of this set; here they are far more common.

How did Clc1ccc(C=NN2CCCCCC2)cc1Cl do in these assays?
SENP8 block-2: 0

Results for [O-]/[N+](=C\c1ccco1)c1ccc(Cl)cc1 ?
LGR2 antag: -79; SENP6 inh: 10; SENP7 inh: 6; SENP8 block-1: 11; SENP8 block-2: 7; HSP90 inh: 42*; HSP90 inh confirm: 82*; luciferase ctr: -35

How did COc1ccc(NC(=O)c2ccc3c(c2)N(C)CCS3)cc1 do in these assays?
LGR2 antag: -62; SENP6 inh: 15; SENP7 inh: 15; SENP8 block-1: 2; SENP8 block-2: -396; HSP90 inh: -2

Results for O=C(C1=C[C@H](c2csc3ccccc23)C[C@H](OCCCCO)O1)N1CCN(Cc2ccc3c(c2)OCO3)CC1 ?
LGR2 antag: -1; SENP6 inh: -16; SENP7 inh: -13; SENP8 block-1: -20; SENP8 block-2: 12; HSP90 inh: 19*; HSP90 inh confirm: -6; luciferase ctr: -13

How did CC(C)NC(=O)Nc1ccc2c(c1)C(=O)N([C@H](C)CO)C[C@@H](C)[C@H](CN(C)C(=O)NC(C)C)O2 do in these assays?
LGR2 antag: -12

Results for COc1ccc(N2CCC(CNC(=S)Nc3cccc(OC)c3)C2)cc1 (stereo not drawn) ?
LGR2 antag: -2; SENP6 inh: 2; SENP7 inh: 1; SENP8 block-1: 0; HSP90 inh: 18*; HSP90 inh confirm: 0; luciferase ctr: -10

What do the screens show for `C=CCOc1ccccc1CNc1cccc(F)c1`?
LGR2 antag: -8; SENP6 inh: -34; SENP7 inh: -8; SENP8 block-1: -15; SENP8 block-2: -9; HSP90 inh: -4

Results for Cc1ccc2c(c1)C(c1ccccc1)N(C(=O)c1c(F)cccc1Cl)CC(=O)N2 (stereo not drawn) ?
LGR2 antag: 15; SENP6 inh: 5; SENP7 inh: -9; SENP8 block-1: -9; SENP8 block-2: 12; HSP90 inh: 17*; HSP90 inh confirm: 4; luciferase ctr: -4

What do the screens show for `N#Cc1cc2c(nc1SCC(N)=O)CCCCC2`?
SENP6 inh: -19; SENP7 inh: 1; SENP8 block-1: 5; SENP8 block-2: 10; HSP90 inh: 2

How did N#Cc1cc2c(nc1SCC(=O)N1CCOCC1)CCCCC2 do in these assays?
SENP6 inh: -16; SENP7 inh: -4; SENP8 block-1: 6; SENP8 block-2: 11; HSP90 inh: 54*; HSP90 inh confirm: 1; luciferase ctr: -5

Results for COc1ccccc1OCc1nc2ccccc2[nH]1 ?
SENP6 inh: 38; SENP7 inh: 21; SENP8 block-1: 13; SENP8 block-2: 10; HSP90 inh: 0

Results for CCCCCC(=O)Nc1nc(C)c(-c2csc(Nc3ccccc3OCC)n2)s1 ?
SENP6 inh: 1; SENP7 inh: 12; SENP8 block-1: 7; SENP8 block-2: -55; HSP90 inh: 6

What do the screens show for `Cc1nnc(NC(=O)CSc2cn(CCNC(=O)c3ccccc3)c3ccccc23)s1`?
LGR2 antag: 17; SENP6 inh: -8; SENP7 inh: 10; SENP8 block-1: -9; SENP8 block-2: 30; HSP90 inh: 13

Results for O=C(Cc1ccccc1)NNc1ccc2ccccc2c1 ?
LGR2 antag: 6; SENP6 inh: 6; SENP7 inh: 4; SENP8 block-1: 1; SENP8 block-2: -381; HSP90 inh: 39*; HSP90 inh confirm: 5; luciferase ctr: -3

What do the screens show for `Cc1ccc([N+](=O)[O-])cc1N=C1C(=O)Nc2ccccc21`?
LGR2 antag: -2; SENP6 inh: 18; SENP7 inh: -7; SENP8 block-1: -8; SENP8 block-2: 15; HSP90 inh: 22*; HSP90 inh confirm: -2; luciferase ctr: -11

What do the screens show for `CC1CCC(NC(=O)c2ccc3c(c2)OCO3)CC1` (stereo not drawn)?
LGR2 antag: 12; SENP6 inh: 15; SENP7 inh: 20; SENP8 block-1: 3; SENP8 block-2: 8; HSP90 inh: 24*; HSP90 inh confirm: 46*; luciferase ctr: 27*

What do the screens show for `CC(=O)Nc1ccccc1OCC(=O)c1cc(C)n(Cc2cccs2)c1C`?
SENP6 inh: -7; SENP7 inh: -4; SENP8 block-1: -7; SENP8 block-2: 15; HSP90 inh: 47*; HSP90 inh confirm: 69*; luciferase ctr: -15

What do the screens show for `CCCN1C[C@H](C)[C@H](OC)CN(C)C(=O)c2cc(NC(=O)Nc3ccccc3F)ccc2OC[C@@H]1C`?
LGR2 antag: -10

What do the screens show for `CC(C)CN(CCCNC(=O)CN1C(=O)COc2ccc(S(=O)(=O)N3CCCC3)cc21)CC(C)C`?
LGR2 antag: -10; SENP6 inh: -11; SENP7 inh: -8; SENP8 block-1: -6; SENP8 block-2: 2; HSP90 inh: 22*; HSP90 inh confirm: -4; luciferase ctr: -5

How did COc1ccc2c3c([nH]c2c1)[C@@H](CO)N(S(=O)(=O)c1cn(C)cn1)CC31CCN(CC2CC2)CC1 do in these assays?
LGR2 antag: -19

Results for Cc1noc(C)c1S(=O)(=O)N(C)C[C@H]1Oc2ccc(NC(=O)CCN3CCOCC3)cc2CC(=O)N([C@@H](C)CO)C[C@H]1C ?
LGR2 antag: -10

What do the screens show for `C=CCOc1ccccc1CNc1ccc2c(c1)OCCO2`?
SENP6 inh: 33; SENP7 inh: 2; SENP8 block-1: 19; SENP8 block-2: -379; HSP90 inh: 67*; HSP90 inh confirm: 73*; luciferase ctr: 69*

What do the screens show for `COC(=O)c1ccccc1OCCCOc1ccc(C=O)cc1OC`?
LGR2 antag: -14; SENP6 inh: 7; SENP7 inh: 1; SENP8 block-1: 5; SENP8 block-2: 1; HSP90 inh: 60*; HSP90 inh confirm: 70*; luciferase ctr: -10

Results for CCOC(=O)C1CCCN(C(=O)c2sc3nc(-c4ccc(OC)cc4)cn3c2C)C1 (stereo not drawn) ?
LGR2 antag: -3; SENP6 inh: 6; SENP7 inh: 0; SENP8 block-1: -7; SENP8 block-2: -16; HSP90 inh: 46*; HSP90 inh confirm: 45*; luciferase ctr: -7
